Inconclusive results are not listed. Entries that show only a call come without a potency. The source made the active and inactive calls. Unless noted, the call rests on the fitted dose curve.
Tested on: not listed separately
Assay: cAMP Responsive Elements (CRE) small molecule antagonists, cell-based qHTS assay (AID 1963591; active means well fitted inhibition curve with a large enough effect in the signal ratio in the repeat runs, not every such curve was filed as active; the % refers to the signal ratio)
Settings: CRE-bla HEK293T, beta-lactamase FRET ratio; series mostly up to 92.4 µM
Method in brief: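 First, CRE-bla HEK293T cells settled 18 h at 37 C. Next, compound and 0.25 uM final NKH477 were applied for 3 h. Last, LiveBLAzer B/G substrate was loaded for 2 h at room temperature.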

Compound | Potency
CCCCCC[n+]1ccccc1 | inactive
NN=C(N)N | inactive
O=c1[nH]c2ccccc2c(=O)o1 | inactive
CC(C)CCCCCCOC(=O)c1ccccc1C(=O)OCCCCCCC(C)C | inactive

Biological target: Beta-2 adrenergic receptor (Homo sapiens) (UniProt P07550)
Assay: Adrenergic beta2 receptor (ADRB2) small molecule antagonists, cell-based qHTS assay (AID 1963592); further: nearly all actives have a fitted effect of over 50% in size; further: potency means the concentration at half of the fitted maximal effect
Settings: CHO-ADRB2 cells, isoproterenol-stimulated cAMP HTRF ratio, 0.5 h; series mostly up to 92.4 µM
Method in brief: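 Assay format: CHO-ADRB2 cells, 18-20hr seeding at 37C/5% CO2, then compound plus 1nM isoproterenol agonist mix for 0.5hr RT. Homogeneous time-resolved fluorescence cAMP detection after 1hr, expressed as 665/615 nm ratio.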

Chain of Beta-2 adrenergic receptor (Homo sapiens) (P07550 whole entry, looked up): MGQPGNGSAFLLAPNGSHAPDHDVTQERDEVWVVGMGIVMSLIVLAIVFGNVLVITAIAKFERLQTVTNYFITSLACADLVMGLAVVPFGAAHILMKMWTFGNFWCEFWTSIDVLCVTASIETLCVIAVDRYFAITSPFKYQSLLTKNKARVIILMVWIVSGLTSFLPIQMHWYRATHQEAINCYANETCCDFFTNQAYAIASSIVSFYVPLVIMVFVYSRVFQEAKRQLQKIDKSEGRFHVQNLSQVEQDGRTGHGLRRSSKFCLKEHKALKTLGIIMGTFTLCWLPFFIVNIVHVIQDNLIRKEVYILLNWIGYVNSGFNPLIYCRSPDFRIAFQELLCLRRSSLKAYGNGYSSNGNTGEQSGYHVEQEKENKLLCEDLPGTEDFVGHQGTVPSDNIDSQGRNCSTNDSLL

Compound | Potency
CC(C)c1ccc(OP(=O)(Oc2ccc(C(C)C)cc2)Oc2ccc(C(C)C)cc2)cc1 | inactive
Clc1cccc(Cl)c1 | inactive
ClC(Cl)c1ccccc1 | inactive
O=P(OCC(Br)CBr)(OCC(Br)CBr)OCC(Br)CBr (centres undefined) | inactive
Clc1cccc(C(Cl)(Cl)Cl)n1 | inactive
CC(C)N1C(=O)c2ccccc2NS1(=O)=O | inactive
CCCCn1cc[n+](C)c1 | inactive
CCOP(=S)(OCC)Oc1nc(Cl)c(Cl)cc1Cl | inactive
CCN(CC)C(=O)/C(Cl)=C(\C)OP(=O)(OC)OC | inactive
CCCCCCCCCCCCCCCl | inactive
O=C(NC(=O)c1ccccc1Cl)Nc1ccc(OC(F)(F)F)cc1 | inactive
c1ccc(C2CO2)cc1 (centres undefined) | inactive
ClCCOCCCl | inactive
Oc1cccc2cccnc12 | inactive
CN=C=O | inactive
CC(O)CCO (centres undefined) | inactive
CCCCON=O | inactive

Compound | Potency
CCOP(=S)(OCC)Oc1ccc([N+](=O)[O-])cc1 | inactive
C=CC(Cl)CCl (centres undefined) | inactive
CN(CCCC(=O)c1cccnc1)N=O | inactive
Nc1ccc(Cl)cc1N | inactive
Cc1ccc(N)c(C)c1 | inactive
N#CCCCCC#N | inactive
C[C@H]1O[C@H](OC2[C@@H](O)[C@@H](O)C(O)[C@H](O)[C@H]2O)[C@@H](N)C[C@@H]1N=C(N)C(=O)O (some centres undefined) | inactive
CCC(C)c1ccc(O)cc1 (centres undefined) | inactive
O=C(CCl)c1ccc(Cl)cc1Cl | inactive
O=c1[nH]c2ccccc2n1C1CCN(CCCC(c2ccc(F)cc2)c2ccc(F)cc2)CC1 | 33.5 µM (active)
O=P(Oc1ccccc1)(Oc1ccccc1)Oc1ccccc1 | inactive
CCCCCCCCCCCCn1cc[n+](C)c1 | inactive
Nc1cccc2ccccc12 | inactive
CCCCCC[n+]1ccccc1 | inactive
NN=C(N)N | inactive
O=c1[nH]c2ccccc2c(=O)o1 | inactive
CC(C)CCCCCCOC(=O)c1ccccc1C(=O)OCCCCCCC(C)C | inactive

Biological target: Beta-2 adrenergic receptor (Homo sapiens) (UniProt P07550)
Assay: Adrenergic beta2 receptor (ADRB2) small molecule agonists, cell-based qHTS assay (AID 1963593);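 further: CHO cells stably overexpressing human ADRB2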
Settings: CHO-ADRB2 cells, cAMP HTRF, 30 min; series mostly up to 92.4 µM
Method in brief: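 CHO cells stably over-expressing ADRB2 were plated overnight at 37C, then dosed with compounds plus a stimulation mix containing 100uM IBMX and 25uM Ro-20-1724 for 0.5hr at room temperature. cAMP was measured by HTRF competition, 1hr.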

Compound | Potency
Clc1cccc(Cl)c1 | inactive
ClC(Cl)c1ccccc1 | inactive
Clc1cccc(C(Cl)(Cl)Cl)n1 | inactive
COP(=O)(NC(C)=O)SC (centres undefined) | inactive
CCCCn1cc[n+](C)c1 | inactive
COP(=O)(OC)OC | inactive
CCN(CC)C(=O)/C(Cl)=C(\C)OP(=O)(OC)OC | inactive
O=C(NC(=O)c1ccccc1Cl)Nc1ccc(OC(F)(F)F)cc1 | inactive
c1ccc(C2CO2)cc1 (centres undefined) | inactive
ClCCOCCCl | inactive
Oc1cccc2cccnc12 | inactive
CCOP(=S)(OCC)Oc1ccc([N+](=O)[O-])cc1 | inactive
Nc1ccc(Cl)cc1N | inactive
N#CCCCCC#N | inactive
CCC(C)c1ccc(O)cc1 (centres undefined) | inactive
CCCCC(CC)C(=O)Cl (centres undefined) | inactive
CCCCCCCCCCCCn1cc[n+](C)c1 | inactive
CCCCCC[n+]1ccccc1 | inactive
NN=C(N)N | inactive
O=c1[nH]c2ccccc2c(=O)o1 | inactive
CC(C)CCCCCCOC(=O)c1ccccc1C(=O)OCCCCCCC(C)C | inactive
